Laboratory results taken from the supplement of paper PMC3724861.
Only a selection was taken, and hits are over-represented in it overall. The hit rate among all sequences tested is not known here.

test system: T1, Caupolican (Caup) homeodomain DNA-binding domain; test: PBM E-score (8-mer, recovered from the published 9-mer minima) (E-score (dimensionless, -0.5 to 0.5)); Drosophila protein; higher = stronger relative binding preference, active = 0.31 or more
T1 sequence: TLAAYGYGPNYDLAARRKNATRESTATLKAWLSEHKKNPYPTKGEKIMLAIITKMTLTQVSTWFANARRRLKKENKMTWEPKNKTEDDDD
In short: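 An enrichment score, with higher meaning stronger, expresses relative binding preference for each short DNA word. The protein used was Caup's homeodomain DNA-binding domain (residues 214-303), produced by in vitro transcription and translation and tested at 100 nM on custom-designed protein binding microarrays. The 8-mer values were recovered from published 9-mer scores, each equal to the lower of its two constituent 8-mer scores.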

PBM E-score, active:
ATTGTACA 0.417, CATGTAGG 0.356, ATTACACA ≥ 0.332, AATATACA 0.322, ATACAACA 0.373, CGTGTATA 0.321, CAACAACA 0.408, CAAGTACA 0.342, ATGTAACG 0.347, AACATGCG 0.356, GTGATGTA ≥ 0.383, AACATGCT 0.376, ATATACAT 0.367, TACATCAA 0.331, AATCATGT 0.42, GCGTGTAC 0.367, TACATAAA 0.329, ACGACAAC 0.339, AGTACAAG 0.416, AACATGAA 0.387, AAACATGG 0.321, ATGTAAGA 0.332, TGTCATAA 0.338, CATGTCAC 0.446, AACATGGT 0.37, ACTATGTA 0.312, CATTACAC 0.311, ACATGTCG 0.416

PBM E-score, inactive:
TATATATA 0.216, GCTTAAAA -0.0795, CGCAGAAC -0.0278, CTGTCAAC 0.186, GGCAGCTA -0.136, AACGACAA 0.241, AGCTCATC -0.167, CTACACAC 0.175, CTCGTCAA 0.0256, CACCTTGC 0.00581, CCCTGTAA 0.161, ACCGCACA -0.00685, GATATGAA 0.0673, ATTATCGC 0.0263, ACATGACC 0.303, CATATTTA 0.178, CACATCGA 0.0459, ACGTAACA 0.263, AAGTAGTA 0.186, AGGGCAAC -0.0847, CATTCCCA -0.01, GACAAAAA 0.0647, AGACATAG 0.164, AGCAACAA 0.182, CAATGTTC 0.218, ATCCGCGG -0.111, AATTGCAT 0.0474, AAAGTATT 0.131, CAGTACAA 0.304, GTTCGCGA 0.066, CTAGAATC 0.0169, AAGCATCG -0.00688, GAGTAACA 0.206, ACATAACT 0.291, ACTGAGCA 0.0738, AGATGACA 0.227, GTCGTTCA 0.0698, AAGCATTG 0.102, ACAGCAAT 0.163, ACCCGGGC -0.196, GTTAACAA 0.296, ACCCAGGC -0.17, GCTGGTAC 0.0272, GCTACATA 0.248, ACATGACG 0.297, CGCTAGAC -0.0864, CTCTGGGC -0.214, AACATACC 0.303, AAGGATGT 0.185, AAAACACG 0.303, AGATGCTG -0.00229, GTGGCTTA -0.0913, ATAAACAG 0.147, CTTACAAA 0.181, AGGCAATA 0.0132, AACCGGCG -0.0557, AGATACAA 0.296, TAACTATA 0.18, AAGTAATA 0.134, AGTACAGC 0.167, CTACATAA 0.22, AGCCATAA 0.0213, GTCATGGA -0.0262, AGTCTAAG 0.0473, CTGTCGTA 0.124, AAGAGACA 0.124, CTGTCATA 0.246, CATTTGCG 0.00242, CGTGATAG -0.0553, TACAAAAA 0.255, CTGTCCGC -0.11, CCCGAATC -0.201, CCGCGTCA -0.126, ACAAATGG 0.193, AATACACC 0.292, CTGCGTGA -0.0361, ACACCCGC -0.0419, GAATGTCA 0.169, CTTAAACA 0.159, ACCGTGTG 0.115, GAATCGGA -0.0551, TAGTGTAA 0.207, CGTGTAGC 0.276, AGTGTAAC 0.2, GATTTTAC 0.156, GACAAGCC 0.212, ACAACAGT 0.205, ACGACTGC -0.0879, GTACACCA 0.238, ACTTACAG 0.187, ATTGAAAA 0.0968, ACCTGTCT 0.144, CCCTAGAA -0.0811, CATCTTGC 0.0649, GTATGAGA 0.0966, ACATATAG 0.256, AGTCCGGG -0.154, CCTCCAAC -0.102, ACGGACCC -0.139, CTGTATAA 0.186, GGGTCTGA -0.193, CGTTATTA 0.116, AAAACACT 0.0862, AACAATGG 0.198, ATCAGTAC 0.201, GTAAGGAA 0.0866, CATGTGTC 0.245, CAGCCTCC -0.292, AAATGTTC 0.247, CAAGTTCA 0.0645, ACAAGAAG 0.183, CATTAACA 0.234, CGCGTATA -0.0122, CAAGGCGA -0.0101, ACGGGTAC 0.103, CCATGTGA 0.0957, AAGCATGG 0.00906
